According to PubChem BioAssay (Tox21):
Inconclusive results are not listed. Unmarked numbers belong to inactive results. Activity calls are given as the source filed them. The call rests on the fitted dose curve; in most records, active means well fitted curve in the direction sought with a large enough effect in the repeat runs; inconclusive means weak or mixed curves; inactive means no such curve, though single readings can be large; an effect the other way counts as inactive or inconclusive.

Assay: A CellTox Green Cytotoxicity Assay to monitor cytotoxicity in HEK293 cells - 16 hour (AID 1224888); further: nearly all actives have a fitted effect of over 35% in size; further: potency means the concentration at half of the fitted maximal effect
Details: CellTox Green fluorescence; series mostly up to 76.8 µM; activity change: at the top concentration
Outline: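 Fluorescence from a DNA-binding dye excluded by viable cells was measured repeatedly in the same HEK293 wells (600 cells/well) during continuous compound exposure at 37 C. Each assay gives one read point: 0, 8, 16, 24, 32 or 40 h.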
On the % scale 0 is the no-effect control and ±100 the full control effect.

| Structure (SMILES) | activity change | Potency |
| --- | --- | --- |
| Cc1cnccn1 | -8.82% | – |
| C/C=C/CO | -1.25% | – |
| ClC/C=C\CCl | -6.38% | – |
| CN1[C@@H]2CC[C@@H]1CC(OC(=O)C(CO)c1ccccc1)C2 (some centres undefined) | 14.2% [at 35.3 µM, hits give high values] | – |
| O=C1OC(=O)c2ccc3c4c(ccc1c24)C(=O)OC3=O | 0.942% | – |
| O=S(O)O | 1.02% [at 15.8 µM, hits give high values] | – |
| C[Si](C)O[Si](C)C | 9.6% | – |
| O=C1C=CC(=O)N1c1ccccc1 | – | 13.8 µM (active) |
| CN1[C@@H]2CC[C@H]1CC(OC(=O)C(CO)c1ccccc1)C2 (some centres undefined) | – | inactive |
| Clc1ccc(C(c2ccccc2Cl)C(Cl)Cl)cc1 (centres undefined) | – | inactive |
| CCCC(O)C(O)CO (centres undefined) | -1.42% | – |
| CCOC(OCC)C(=O)c1ccccc1 | -0.34% | – |
| CCN(CC)c1cccc(C)c1 | -3.03% | – |
| O=Nc1ccc(NO)cc1 | -7.08% | – |
| COC(=O)NCCC[Si](OC)(OC)OC | -6.65% | – |
| Cc1c(C(=O)O)cccc1[N+](=O)[O-] | -19.9% | – |
| CCC(C)c1ccccc1 (centres undefined) | -1.66% | – |
| Cc1cccc(C)n1 | -3.89% | – |

| Structure (SMILES) | activity change | Potency |
| --- | --- | --- |
| CCc1cccc(C)c1 | -0.368% | – |
| O=C(O)Cc1ccc(OCCNC[C@H](O)c2ccccc2)cc1 | -0.786% [at 35.3 µM, hits give high values] | – |
| CCOC(/C=C(\C)CCC=C(C)C)OCC | -7.83% | – |
| CN1CN(C)CN(C)C1 | 14.1% | – |
| C1CC(COCC2CO2)CCC1COCC1CO1 (centres undefined) | -1.55% | – |
| O=C1OC(OC(=O)c2cccnc2Nc2cccc(C(F)(F)F)c2)c2ccccc21 (centres undefined) | 0.61% [at 35.3 µM, hits give high values] | – |
| CCc1cccc(CC)c1NC(=O)C(=O)O | 17.5% | – |
| CCCCCCCC/C=C\CCCCCCCC(=O)NCc1ccc(O)c(OC)c1 | 9.86% [at 35.3 µM, hits give high values] | – |
| CCCCCCCCCCCCCOP(=O)(O)O | -3.16% | – |
| OCCC(O)CO (centres undefined) | -1.91% | – |
| C=CC(=O)OCCN(CC)CC | -10.1% | – |
| COC(=O)[C@]1(C)CCC[C@@]2(C)[C@H]1CC=C1C=C(C(C)C)CC[C@@H]12 | – | 38.9 µM (active) |
| CCC1(c2cnc[nH]2)Cc2ccccc2C1 | 3.52% [at 35.3 µM, hits give high values] | – |
| CC1=C(/C=C/C(C)=C/C=C/C(C)=C/C(=O)Nc2ccc(O)cc2)C(C)(C)CCC1 | – | inactive |
| CC[N+](CC)(CC)Cc1ccccc1 | -0.681% | – |
| CC(C)c1ccccc1N | -4.06% | – |
| CCC(=O)OCCc1ccccc1 | -5.11% | – |

Assay: qHTS RealTime-Glo MT Cell Viability Assay in HepG2 cells - 0 hour (AID 1224889); further: nearly all actives have a fitted effect of over 50% in size
Details: RealTime-Glo luminescence; series mostly up to 76.8 µM; activity change, negative = cytotoxicity: at the top concentration
Outline: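 Cells + NanoLuc/prosubstrate dispensed (600 cells/well) → 5 h at 37 C/5% CO2 → compounds in DMSO transferred → 40 h incubation at 37 C, luminescence read at 0, 8, 16, 24, 32, 40 h.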

| Structure (SMILES) | activity change, negative = cytotoxicity | Potency |
| --- | --- | --- |
| Cc1cnccn1 | -12.4% | – |
| C/C=C/CO | 1.2% | – |
| ClC/C=C\CCl | 1.1% | – |
| CN1[C@@H]2CC[C@@H]1CC(OC(=O)C(CO)c1ccccc1)C2 (some centres undefined) | -0.23% [at 35.3 µM] | – |
| O=C1OC(=O)c2ccc3c4c(ccc1c24)C(=O)OC3=O | 2% | – |
| O=S(O)O | -7.74% [at 15.8 µM] | – |
| C[Si](C)O[Si](C)C | 20.8% | – |
| O=C1C=CC(=O)N1c1ccccc1 | -0.273% | – |
| CN1[C@@H]2CC[C@H]1CC(OC(=O)C(CO)c1ccccc1)C2 (some centres undefined) | – | inactive |
| Clc1ccc(C(c2ccccc2Cl)C(Cl)Cl)cc1 (centres undefined) | – | inactive |
| CCCC(O)C(O)CO (centres undefined) | 5.69% | – |
| CCOC(OCC)C(=O)c1ccccc1 | 0.15% | – |
| CCN(CC)c1cccc(C)c1 | 15% | – |
| O=Nc1ccc(NO)cc1 | -3.73% | – |
| COC(=O)NCCC[Si](OC)(OC)OC | -4.61% | – |
| Cc1c(C(=O)O)cccc1[N+](=O)[O-] | -0.423% | – |
| CCC(C)c1ccccc1 (centres undefined) | -0.558% | – |
| Cc1cccc(C)n1 | 4.92% | – |

| Structure (SMILES) | activity change, negative = cytotoxicity | Potency |
| --- | --- | --- |
| CCc1cccc(C)c1 | -13% | – |
| O=C(O)Cc1ccc(OCCNC[C@H](O)c2ccccc2)cc1 | -3.95% [at 35.3 µM] | – |
| CCOC(/C=C(\C)CCC=C(C)C)OCC | 0.183% | – |
| CN1CN(C)CN(C)C1 | -4.95% | – |
| C1CC(COCC2CO2)CCC1COCC1CO1 (centres undefined) | -5.95% | – |
| O=C1OC(OC(=O)c2cccnc2Nc2cccc(C(F)(F)F)c2)c2ccccc21 (centres undefined) | -0.631% [at 35.3 µM] | – |
| CCc1cccc(CC)c1NC(=O)C(=O)O | -1.01% | – |
| CCCCCCCC/C=C\CCCCCCCC(=O)NCc1ccc(O)c(OC)c1 | -4.89% [at 35.3 µM] | – |
| CCCCCCCCCCCCCOP(=O)(O)O | -5.47% | – |
| OCCC(O)CO (centres undefined) | 15.1% | – |
| C=CC(=O)OCCN(CC)CC | 3.71% | – |
| COC(=O)[C@]1(C)CCC[C@@]2(C)[C@H]1CC=C1C=C(C(C)C)CC[C@@H]12 | -8.35% | – |
| CCC1(c2cnc[nH]2)Cc2ccccc2C1 | 7.94% [at 35.3 µM] | – |
| CC1=C(/C=C/C(C)=C/C=C/C(C)=C/C(=O)Nc2ccc(O)cc2)C(C)(C)CCC1 | – | inactive |
| CC[N+](CC)(CC)Cc1ccccc1 | -1.48% | – |
| CC(C)c1ccccc1N | 8.36% | – |
| CCC(=O)OCCc1ccccc1 | 0% | – |

Assay: A CellTox Green Cytotoxicity Assay to monitor cytotoxicity in HepG2 cells - 8 hour (AID 1224890); further: nearly all actives have a fitted effect of over 45% in size; further: potency means the concentration at half of the fitted maximal effect
Details: CellTox Green fluorescence; series mostly up to 76.8 µM; cytotoxicity increase: at the top concentration
Outline: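 Real-time cytotoxicity: fluorescence of a cell-impermeant cyanine dye binding DNA of dead HepG2 cells, measured repeatedly (0–40 h) during compound exposure at 37 C. Cells seeded 600/well with reagent, dosed after 5 h.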

| Structure (SMILES) | cytotoxicity increase | Potency |
| --- | --- | --- |
| Cc1cnccn1 | -9.79% | – |
| C/C=C/CO | -2% | – |
| ClC/C=C\CCl | 4.21% | – |
| CN1[C@@H]2CC[C@@H]1CC(OC(=O)C(CO)c1ccccc1)C2 (some centres undefined) | -14.4% [at 35.3 µM] | – |
| O=C1OC(=O)c2ccc3c4c(ccc1c24)C(=O)OC3=O | -3.9% | – |
| O=S(O)O | -4.46% [at 15.8 µM] | – |
| C[Si](C)O[Si](C)C | -0.364% | – |
| O=C1C=CC(=O)N1c1ccccc1 | – | 34.7 µM (active) |
| CN1[C@@H]2CC[C@H]1CC(OC(=O)C(CO)c1ccccc1)C2 (some centres undefined) | – | inactive |
| Clc1ccc(C(c2ccccc2Cl)C(Cl)Cl)cc1 (centres undefined) | 3.46% [at 35.3 µM] | – |
| CCCC(O)C(O)CO (centres undefined) | -0.985% | – |
| CCOC(OCC)C(=O)c1ccccc1 | 3.86% | – |
| CCN(CC)c1cccc(C)c1 | -6.53% | – |
| O=Nc1ccc(NO)cc1 | -7.74% | – |
| COC(=O)NCCC[Si](OC)(OC)OC | -10.7% | – |
| Cc1c(C(=O)O)cccc1[N+](=O)[O-] | 3.01% | – |
| CCC(C)c1ccccc1 (centres undefined) | -6.66% | – |

| Structure (SMILES) | cytotoxicity increase | Potency |
| --- | --- | --- |
| Cc1cccc(C)n1 | 3.27% | – |
| CCc1cccc(C)c1 | -1.44% | – |
| O=C(O)Cc1ccc(OCCNC[C@H](O)c2ccccc2)cc1 | -7.53% [at 35.3 µM] | – |
| CCOC(/C=C(\C)CCC=C(C)C)OCC | -9.56% | – |
| CN1CN(C)CN(C)C1 | -4.63% | – |
| C1CC(COCC2CO2)CCC1COCC1CO1 (centres undefined) | -0.152% | – |
| O=C1OC(OC(=O)c2cccnc2Nc2cccc(C(F)(F)F)c2)c2ccccc21 (centres undefined) | -7.71% [at 35.3 µM] | – |
| CCc1cccc(CC)c1NC(=O)C(=O)O | 9.19% | – |
| CCCCCCCC/C=C\CCCCCCCC(=O)NCc1ccc(O)c(OC)c1 | -1.82% [at 35.3 µM] | – |
| CCCCCCCCCCCCCOP(=O)(O)O | -8.15% | – |
| OCCC(O)CO (centres undefined) | 13% | – |
| C=CC(=O)OCCN(CC)CC | 0.69% | – |
| COC(=O)[C@]1(C)CCC[C@@]2(C)[C@H]1CC=C1C=C(C(C)C)CC[C@@H]12 | – | 38.9 µM (active) |
| CC1=C(/C=C/C(C)=C/C=C/C(C)=C/C(=O)Nc2ccc(O)cc2)C(C)(C)CCC1 | -0.225% | – |
| CC[N+](CC)(CC)Cc1ccccc1 | 19.5% | – |
| CC(C)c1ccccc1N | 1.14% | – |
| CCC(=O)OCCc1ccccc1 | -1.2% | – |
